In assay [1] the target is Glucocorticoid receptor (Homo sapiens) (UniProt P04150). In words: qHTS assay for small molecule antagonists of glucocorticoid receptor signaling (AID 588533; active means well fitted inhibition curve with a large enough effect in the signal ratio, with a control signal flat, not every such curve was filed as active; the % refers to the signal ratio; further: on the % scale 0 is the no-effect control and ±100 the full control effect). An outline of the steps:
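Antagonist-mode qHTS: compound titrations added to GRE-bla HeLa cells, then dexamethasone 2 nM final; 18 h, 37 C. CCF4 FRET fluorescence normalized to dexamethasone and DMSO; IC50 from Hill fit.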
On the technique in general: Quantitative high-throughput screening tests each substance at several concentrations.

The nature of assay [2]: qHTS assay for small molecule antagonists of peroxisome proliferator-activated receptor delta signaling (AID 588535; active means well fitted inhibition curve with a large enough effect in the signal ratio, with a control signal flat, not every such curve was filed as active; the % refers to the signal ratio;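 on max response: cells co-treated with a PPAR-delta agonist as stimulator during compound exposure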). Particulars: HEK293T PPARd-UAS-bla, beta-lactamase FRET ratio, 18 h; 460 nm channel. An outline of the steps: (§1)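 Beta-lactamase reporter read-out (405 nm excitation, 460/530 nm emission) after CCF4 loading for 2 hrs at RT. HEK293T PPAR-delta-UAS-bla cells, 2% charcoal/dextran FBS, compounds for 18 hrs at 37 C. Hill fit gave IC50 and efficacy.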

For assay [3], the target named is Peroxisome proliferator-activated receptor delta (Homo sapiens) (UniProt Q03181). The description is as above. An outline of the steps:
as §1

The target in assay [4] is Peroxisome proliferator-activated receptor gamma (Homo sapiens) (UniProt P37231). The assay can be described thus: qHTS assay for small molecule agonists of peroxisome proliferator-activated receptor gamma signaling (AID 588536; active means well fitted curve in the direction sought with a large enough effect in the signal ratio, with a control signal flat, not every such curve was filed as active; the % refers to the signal ratio;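 further: 0% = DMSO basal wells and 100% = rosiglitazone at 2 µM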). An outline of the steps:
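Beta-lactamase reporter read-out: CCF4 fluorescence (ex 405, em 460/530 nm) after 2 h at RT. HEK293 GeneBLAzer cells were treated for 16 h at 37 C. Hill fits gave EC50 and efficacy versus 2 uM rosiglitazone (100%) and DMSO (0%).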

Assay [5] shares this target. In words: qHTS assay for small molecule antagonists of peroxisome proliferator-activated receptor gamma signaling (AID 588537; active means well fitted inhibition curve with a large enough effect in the signal ratio, with a control signal flat, not every such curve was filed as active; the % refers to the signal ratio;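 further: reporter cells co-stimulated with 50 nM rosiglitazone agonist during compound treatment; % of control where 0% means no effect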). An outline of the steps: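 Read-out: CCF4 fluorescence (ex 405, em 460/530 nm) after 2 h at RT. Cells were HEK293 carrying a UAS-bla reporter and treated 16 h at 37 C with compound plus rosiglitazone (50 nM final). Normalized to rosiglitazone and DMSO.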

For assay [6], the target named is Vitamin D3 receptor (Homo sapiens) (UniProt P11473). The assay can be described thus: qHTS assay for small molecule antagonists of vitamin D receptor signaling (AID 588541).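 Further: receptor activated by calcitriol during compound treatment; series mostly up to about 77 µM; on the % scale 0 is the no-effect control and ±100 the full control effect.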 An outline of the steps: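 VDR-UAS-bla HEK293T cells in 2% charcoal-stripped FBS were stimulated with 1-alpha,25-dihydroxyvitamin D3 (3 nM final) plus compound for 16 h at 37 C. The beta-lactamase CCF4 readout was normalized to 50 nM agonist and DMSO, and Hill fits gave IC50.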

Assay [7] has the same target. In words: qHTS assay for small molecule agonists of vitamin D receptor signaling (AID 588543).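 Further: 0% = DMSO basal and 100% = reference agonist control.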 An outline of the steps:
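Measured: β-lactamase reporter activity (CCF4, 405 nm excitation, 460/530 nm emission) in HEK293T VDR-UAS-bla cells after 16 h compound exposure at 37 °C. Normalization against 50 nM 1α,25-dihydroxyvitamin D3 and DMSO; Hill-fit EC50.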

The nature of assay [8]: qHTS assay for small molecule agonists of retinoid X receptor alpha signaling (AID 588544).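 On activation: 0% = DMSO basal wells and 100% = reference agonist.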 As to conditions: HEK293T RXRa-UAS-bla, beta-lactamase reporter, 18 h; 530 nm emission.
Assay [9] has as its target Retinoic acid receptor RXR-alpha (Homo sapiens) (UniProt P19793). The description is as above.
Assay [10] addresses Thyroid hormone receptor beta (Homo sapiens) (UniProt P10828). The assay can be described thus: qHTS assay for small molecule agonists of thyroid hormone receptor beta signaling (AID 588545).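 Further: 0% = DMSO only and 100% = 10 nM T3.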 An outline of the steps: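 Compounds were tested as agonists in TR-UAS-bla-GripTite HEK 293 cells. After 18 hrs at 37 C, CCF4 substrate was added and fluorescence read after 2 hrs at room temperature.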

Assay [11] is described as follows: qHTS assay for small molecule antagonists of retinoid X receptor alpha signaling (AID 588546; active means well fitted inhibition curve with a large enough effect in the signal ratio, with a control signal flat, not every such curve was filed as active; the % refers to the signal ratio;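 further: cells stimulated with 9-cis-retinoic acid as agonist; on the % scale 0 is the no-effect control and ±100 the full control effect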). Particulars: HEK293T RXRa-UAS-bla, beta-lactamase ratio, antagonist mode; measured here: W530 green channel, cytotoxicity proxy. An outline of the steps: (§2)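 Beta-lactamase reporter inhibition, read as CCF4 fluorescence ratio (ex 405, em 460/530 nm) after 2 h at RT. HEK293T UAS-bla cells, 2500/well, were stimulated with 9-cis-RA at 500 or 100 nM final alongside test compound for 18 h at 37 C.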

The target in assay [12] is Thyroid hormone receptor beta (Homo sapiens) (UniProt P10828). The assay can be described thus: qHTS assay for small molecule antagonists of thyroid hormone receptor beta signaling (AID 588547; active means well fitted inhibition curve with a large enough effect in the signal ratio, with a control signal flat, not every such curve was filed as active; the % refers to the signal ratio). As to conditions: TR-UAS-bla HEK293, beta-lactamase ratio, antagonist mode, 18 h. An outline of the steps: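 TR-UAS-bla GripTite HEK293 cells in 2% charcoal/dextran FBS medium; compounds 0.59 nM to 92 uM with T3 at 0.4nM final, 18 h at 37 C. Beta-lactamase read by CCF4 fluorescence (460/530 nm); Hill fits gave IC50 and efficacy.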

In assay [13] the target is Voltage-gated inwardly rectifying potassium channel KCNH2 (Homo sapiens) (UniProt Q12809). In words: qHTS Assay for Small Molecule Inhibitors of the Human hERG Channel Activity (AID 588834; active means well fitted inhibition curve with a large enough effect;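 further: top concentration of the series differs between compounds; on the % scale 0 is the no-effect control and ±100 the full control effect; lower thallium flux fluorescence means stronger hERG block; nearly all actives have a fitted effect of over 50% in size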). An outline of the steps:
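Homogeneous FluxOR thallium flux assay using hERG-expressing U2OS cells (BacMam). Compound treatment about 10 minutes preceded stimulation; reduced fluorescence taken as channel block.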

Assay [14] in a line: qHTS assay for small molecule agonists of the antioxidant response element (ARE) signaling pathway (AID 651741; active means well fitted activation curve with a large enough effect in the signal ratio; the % refers to the signal ratio; further: % of control where 0% means no effect). An outline of the steps: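 HepG2 ARE-bla reporter cells, 2,000/well; 5 h settle at 37 C/5% CO2; compound pin transfer (23 nL, DMSO); 16 h at 37 C; LiveBLAzer B/G FRET substrate, 2 h RT; fluorescence intensity read.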
Assay [15] in a line: qHTS assay for small molecule activators of the p53 signaling pathway (AID 651743; active means well fitted activation curve with a large enough effect in the signal ratio, not every such curve was filed as active; the % refers to the signal ratio; further: series mostly up to about 92 µM; % of control where 0% means no effect). As to conditions: HCT-116 p53RE-bla, beta-lactamase FRET ratio, 16 h; stronger effect = higher value. An outline of the steps:
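Reporter: beta-lactamase driven by p53 response elements, stably integrated in HCT-116 cells. Cells seeded at 4,000/well, 5 h preincubation, compound (DMSO) 16 h at 37 C; B/G FRET substrate 2 h RT; fluorescence intensity read.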

Assay [16] can be described thus: qHTS assay for small molecule activators of the nuclear factor-kappa B (NF-kB) signaling pathway (AID 651749; active means well fitted activation curve with a large enough effect in the signal ratio; the % refers to the signal ratio; further: series mostly up to about 77 µM; % of control where 0% means no effect). Particulars: NF-kB-bla ME-180 cells, beta-lactamase FRET ratio, 16 h; stronger effect = higher value. An outline of the steps: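 NF-kB-bla ME-180 cells, 2,000/well; 23 nL compound or DMSO pinned; 16 hr, 37C/5% CO2; beta-lactamase FRET read-out.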
Assay [17] addresses Glucocorticoid receptor (Homo sapiens) (UniProt P04150). The assay can be described thus: qHTS assay for small molecule agonists of glucocorticoid receptor signaling (AID 588532; active means well fitted curve in the direction sought with a large enough effect in the signal ratio, with a control signal flat; the % refers to the signal ratio;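 further: 100% = dexamethasone at 0.1 µM and 0% = DMSO only wells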). Particulars: HeLa MMTV-bla, beta-lactamase ratio, agonist, 18 h; stronger effect = higher value; percent of dexamethasone control, DMSO zero. An outline of the steps:
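Cells were plated and rested 3-5 h at 37 C, compounds were added in titration and incubated 18 h, then CCF4 substrate was loaded for 2 h at RT before reading blue/green fluorescence. EC50 came from Hill-equation fitting.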

Assay [18] deals with Retinoic acid receptor RXR-alpha (Homo sapiens) (UniProt P19793). The assay can be described thus: qHTS assay for small molecule antagonists of retinoid X receptor alpha signaling (AID 588546).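 Further: cells stimulated with 9-cis-retinoic acid as agonist; on the % scale 0 is the no-effect control and ±100 the full control effect.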 As to conditions: HEK293T RXRa-UAS-bla, beta-lactamase ratio, antagonist mode. An outline of the steps: as §2

Inconclusive results are not listed. Calls of active or inactive are those of the source. Unless noted, the call rests on the fitted dose curve.

The record followed here is PubChem BioAssay (NCATS).

Peroxisome proliferator-activated receptor delta (Homo sapiens), sequence (Q03181 whole entry, looked up): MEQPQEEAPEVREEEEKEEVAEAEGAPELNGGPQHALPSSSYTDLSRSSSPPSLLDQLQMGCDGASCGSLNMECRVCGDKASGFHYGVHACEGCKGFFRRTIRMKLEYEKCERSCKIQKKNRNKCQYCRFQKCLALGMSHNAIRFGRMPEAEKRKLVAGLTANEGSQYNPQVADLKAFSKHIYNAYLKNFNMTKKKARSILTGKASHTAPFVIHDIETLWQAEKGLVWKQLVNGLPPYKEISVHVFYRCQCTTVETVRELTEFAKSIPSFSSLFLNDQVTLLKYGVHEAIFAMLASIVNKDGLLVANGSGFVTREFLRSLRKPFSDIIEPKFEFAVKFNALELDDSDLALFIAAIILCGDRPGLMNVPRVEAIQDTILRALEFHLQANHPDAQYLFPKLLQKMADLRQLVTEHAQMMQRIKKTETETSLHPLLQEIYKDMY
Voltage-gated inwardly rectifying potassium channel KCNH2 (Homo sapiens), sequence (Q12809 whole entry, looked up): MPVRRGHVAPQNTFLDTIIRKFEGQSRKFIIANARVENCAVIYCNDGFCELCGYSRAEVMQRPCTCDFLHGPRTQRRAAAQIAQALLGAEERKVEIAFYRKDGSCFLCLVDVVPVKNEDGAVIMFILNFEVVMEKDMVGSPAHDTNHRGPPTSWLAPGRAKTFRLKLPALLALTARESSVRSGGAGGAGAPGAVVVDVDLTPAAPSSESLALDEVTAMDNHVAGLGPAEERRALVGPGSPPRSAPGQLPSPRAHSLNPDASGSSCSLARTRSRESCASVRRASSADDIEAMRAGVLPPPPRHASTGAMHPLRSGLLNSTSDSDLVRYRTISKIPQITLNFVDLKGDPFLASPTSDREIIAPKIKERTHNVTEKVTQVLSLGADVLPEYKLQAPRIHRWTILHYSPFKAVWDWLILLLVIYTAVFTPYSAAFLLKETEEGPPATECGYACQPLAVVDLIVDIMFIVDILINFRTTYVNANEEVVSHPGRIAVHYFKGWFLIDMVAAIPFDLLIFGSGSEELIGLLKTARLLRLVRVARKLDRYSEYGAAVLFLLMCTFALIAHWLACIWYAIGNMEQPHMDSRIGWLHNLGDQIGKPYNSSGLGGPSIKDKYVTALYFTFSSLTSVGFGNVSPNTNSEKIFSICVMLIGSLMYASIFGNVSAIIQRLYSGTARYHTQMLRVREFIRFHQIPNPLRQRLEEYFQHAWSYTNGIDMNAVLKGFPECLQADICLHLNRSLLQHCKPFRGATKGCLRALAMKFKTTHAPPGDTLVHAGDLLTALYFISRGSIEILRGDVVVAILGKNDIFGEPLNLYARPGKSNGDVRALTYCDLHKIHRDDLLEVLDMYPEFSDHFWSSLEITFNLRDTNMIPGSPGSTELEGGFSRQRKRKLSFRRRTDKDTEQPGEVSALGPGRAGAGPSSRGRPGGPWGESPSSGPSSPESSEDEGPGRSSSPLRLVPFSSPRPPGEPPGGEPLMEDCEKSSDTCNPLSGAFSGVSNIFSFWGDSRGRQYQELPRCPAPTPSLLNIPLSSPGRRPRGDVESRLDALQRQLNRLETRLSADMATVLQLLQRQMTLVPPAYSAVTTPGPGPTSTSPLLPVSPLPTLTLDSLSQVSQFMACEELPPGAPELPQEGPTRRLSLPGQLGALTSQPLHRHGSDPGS
Vitamin D3 receptor (Homo sapiens), sequence (P11473 whole entry, looked up): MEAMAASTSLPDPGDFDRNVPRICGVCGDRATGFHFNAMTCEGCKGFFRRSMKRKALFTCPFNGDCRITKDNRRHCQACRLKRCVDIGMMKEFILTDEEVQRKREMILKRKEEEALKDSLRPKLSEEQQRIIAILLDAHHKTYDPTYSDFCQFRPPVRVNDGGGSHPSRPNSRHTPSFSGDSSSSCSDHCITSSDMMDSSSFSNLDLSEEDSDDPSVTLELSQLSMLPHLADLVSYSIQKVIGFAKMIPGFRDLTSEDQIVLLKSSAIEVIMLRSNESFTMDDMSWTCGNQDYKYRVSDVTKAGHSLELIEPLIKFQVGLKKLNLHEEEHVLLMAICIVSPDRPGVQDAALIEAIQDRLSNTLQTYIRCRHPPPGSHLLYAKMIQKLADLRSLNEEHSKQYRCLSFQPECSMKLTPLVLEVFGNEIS
Glucocorticoid receptor (Homo sapiens), sequence (P04150 whole entry, looked up): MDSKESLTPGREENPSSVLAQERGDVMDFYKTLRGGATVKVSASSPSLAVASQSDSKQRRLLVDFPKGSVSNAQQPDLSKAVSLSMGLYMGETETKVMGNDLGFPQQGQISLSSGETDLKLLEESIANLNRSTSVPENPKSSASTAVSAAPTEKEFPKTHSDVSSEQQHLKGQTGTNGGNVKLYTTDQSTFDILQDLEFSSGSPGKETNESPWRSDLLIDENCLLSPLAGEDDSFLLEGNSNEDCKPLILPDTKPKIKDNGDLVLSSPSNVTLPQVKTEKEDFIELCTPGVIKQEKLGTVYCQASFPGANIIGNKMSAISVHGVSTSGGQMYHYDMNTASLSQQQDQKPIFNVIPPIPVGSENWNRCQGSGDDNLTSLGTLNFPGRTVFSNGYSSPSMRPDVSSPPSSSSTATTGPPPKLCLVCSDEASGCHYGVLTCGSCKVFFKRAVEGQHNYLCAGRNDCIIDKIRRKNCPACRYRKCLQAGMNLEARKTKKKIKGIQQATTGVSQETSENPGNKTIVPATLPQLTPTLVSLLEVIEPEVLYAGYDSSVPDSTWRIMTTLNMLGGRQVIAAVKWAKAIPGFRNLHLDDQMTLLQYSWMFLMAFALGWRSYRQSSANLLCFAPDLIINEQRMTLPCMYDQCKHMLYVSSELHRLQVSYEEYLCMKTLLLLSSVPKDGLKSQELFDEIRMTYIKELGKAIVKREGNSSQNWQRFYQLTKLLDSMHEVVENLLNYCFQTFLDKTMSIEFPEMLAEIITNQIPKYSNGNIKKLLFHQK
Peroxisome proliferator-activated receptor gamma (Homo sapiens), sequence (P37231 whole entry, looked up): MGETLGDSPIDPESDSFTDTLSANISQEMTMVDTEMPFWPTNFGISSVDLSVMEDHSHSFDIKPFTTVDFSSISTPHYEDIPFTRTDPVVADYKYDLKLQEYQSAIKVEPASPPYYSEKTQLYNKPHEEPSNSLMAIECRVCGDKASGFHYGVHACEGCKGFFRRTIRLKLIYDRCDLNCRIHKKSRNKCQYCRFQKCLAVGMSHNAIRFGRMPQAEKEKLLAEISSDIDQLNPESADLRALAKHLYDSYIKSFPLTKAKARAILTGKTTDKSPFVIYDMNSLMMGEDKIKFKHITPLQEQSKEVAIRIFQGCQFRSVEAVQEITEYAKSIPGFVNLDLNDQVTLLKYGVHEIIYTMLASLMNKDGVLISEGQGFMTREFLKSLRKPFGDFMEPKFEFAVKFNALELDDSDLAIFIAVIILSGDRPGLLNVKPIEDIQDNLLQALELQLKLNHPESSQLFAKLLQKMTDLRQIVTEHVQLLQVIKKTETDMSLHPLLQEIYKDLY
Retinoic acid receptor RXR-alpha (Homo sapiens), sequence (P19793 whole entry, looked up): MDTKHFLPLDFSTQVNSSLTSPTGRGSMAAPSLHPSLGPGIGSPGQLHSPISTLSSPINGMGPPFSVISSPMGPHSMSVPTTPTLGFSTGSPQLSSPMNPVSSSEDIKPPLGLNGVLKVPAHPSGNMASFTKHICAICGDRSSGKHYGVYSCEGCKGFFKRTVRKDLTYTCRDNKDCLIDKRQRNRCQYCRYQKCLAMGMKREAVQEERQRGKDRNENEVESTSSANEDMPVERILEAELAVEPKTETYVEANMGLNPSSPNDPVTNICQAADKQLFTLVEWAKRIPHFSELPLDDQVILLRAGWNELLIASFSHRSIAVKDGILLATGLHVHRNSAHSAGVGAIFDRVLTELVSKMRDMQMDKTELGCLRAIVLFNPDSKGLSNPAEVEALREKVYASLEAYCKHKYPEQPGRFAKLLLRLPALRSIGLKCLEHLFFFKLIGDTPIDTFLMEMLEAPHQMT
Thyroid hormone receptor beta (Homo sapiens), sequence (P10828 whole entry, looked up): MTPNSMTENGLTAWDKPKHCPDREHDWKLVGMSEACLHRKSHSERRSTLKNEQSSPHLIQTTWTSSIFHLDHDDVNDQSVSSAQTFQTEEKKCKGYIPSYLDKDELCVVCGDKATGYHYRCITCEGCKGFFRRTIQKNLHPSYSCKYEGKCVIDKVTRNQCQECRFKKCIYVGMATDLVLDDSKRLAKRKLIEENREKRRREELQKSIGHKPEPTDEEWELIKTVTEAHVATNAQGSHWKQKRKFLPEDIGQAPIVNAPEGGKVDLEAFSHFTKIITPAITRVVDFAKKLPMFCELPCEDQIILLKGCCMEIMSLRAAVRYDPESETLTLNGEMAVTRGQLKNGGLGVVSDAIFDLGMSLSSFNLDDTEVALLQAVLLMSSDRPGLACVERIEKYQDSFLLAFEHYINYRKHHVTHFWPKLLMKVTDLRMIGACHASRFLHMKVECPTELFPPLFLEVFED

Turning to `O=Cc1c(Cl)cccc1Cl`, the call in [1], in assay [4], in [5], in assay [6], in assay [7] and in assay [9] was inactive. The compound was classed as inactive in [10]. The max response in [2] was -29.6%; in assay [8], 3.02%; in assay [11], -5.87%. The Potency entry in assay [3], in assay [13] and in [14] was “inactive” in each case. For the same compound, the activity change % (negative = inhibition) in [12] was -16.1% (inactive). Further, the activation is -2.41% (inactive) in assay [15] and -0.578% (inactive) in [16].

With `CC(C)Nc1ccccc1`, the activation in assay [17] was -8.21% (inactive); in [15] it was -0.311% (inactive); in assay [16], 0.185% (inactive). Moreover, the max response in assay [2] is 31.6%; in assay [8], -11%; in [11], -12.9%; in assay [18] it was 3.31% (inactive). In addition, the Potency entry in [3], in [13] and in [14] was “inactive” in each case. In addition, the outcome in assay [4], in assay [6], in assay [7] and in assay [10] was inactive. In addition, the activity change % (negative = inhibition) in assay [12] is -21.8% (inactive).

In the case of `C=Cc1ccccn1`, the activation in [17] was -3.05% (inactive); in assay [15] it was -2.17% (inactive). Moreover, the result in [4], in assay [6], in assay [7], in [9] and in assay [10] was inactive. The values for the max response in assay [8], in assay [11] and in [18] were -16.6%, -12.9% and -1.58% (inactive), respectively. In addition, the activity change % (negative = inhibition) in assay [12] was -28.4% (inactive). For the same compound, the Potency result in assay [13] was “inactive”.

Consider `CC(C)N(C)C`, for which the compound was classed as inactive in [1], in assay [4], in assay [5], in [7], in assay [9] and in assay [10]. Moreover, the max response is -0.77% in assay [2], -10.9% in [8], -0.298% in [11] and 11.2% (inactive) in [18]. Also, the Potency result in [3], in assay [13] and in [14] was “inactive” each time. Also, the activity change % (negative = inhibition) in [12] is -6.45% (inactive). Further, the activation in assay [15] was -1.2% (inactive); in assay [16] it was -1.35% (inactive).

In the case of `CCC(C)O` (configuration not stated), the activation in [17] is 0.0998% (inactive); in assay [15] it was -1.8% (inactive). In addition, the max response in assay [2] is -23.2%; in assay [8] it was -20.4%; in assay [11], 2.22%; in [18], 4.59% (inactive). Also, the Potency result in assay [3] and in assay [14] was “inactive” in each case. The result in [6], in assay [7], in assay [9] and in [10] was inactive. For the same compound, the activity change % (negative = inhibition) in assay [12] is -7.82% (inactive).

Consider `C=CCCCC`, for which the result in [1], in assay [4], in [5], in assay [6], in assay [7] and in assay [9] was inactive. For the same compound, the compound was called inactive in assay [10]. In addition, the max response in assay [2] is 22.6%; in [8], -12.2%; in assay [11] it was -3.19%; in assay [18], -7.65% (inactive). Besides, the Potency result in [3], in [13] and in assay [14] was “inactive” in each case. Further, the activity change % (negative = inhibition) in assay [12] is 9.97% (inactive). For the same compound, the figures for the activation in assay [15] and in assay [16] were 0.701% (inactive) and 0.582% (inactive), respectively.

Turning to `CCN(C(=O)N(CC)c1ccccc1)c1ccccc1`, the activation in [17] is -1.59% (inactive). The result in [4], in [9] and in assay [10] was inactive. The max response in assay [8] is 6.15%; in assay [11], -7.14%. Moreover, the activity change % (negative = inhibition) in [12] is 1.82% (inactive). The Potency entry in [14] is “inactive”.
